Compounds with a hit are over-represented: about 10% of the library has one in this group of screens.
JMJD2A Tudor: JMJD2A Tudor domain (human) inhibition; AlphaScreen JMJD2A-Tudor / H3K4me3 peptide binding; Potency, µM (top dose mostly 114 µM), for inactives: at the top dose activity change, negative = inhibition, usual class: inhibitors; 4.4% of 390,000 active; AID 504339; O75164; also: % is scaled to controls: 0 for no effect and ±100 for the full control effect; nearly all actives have a fitted effect of over 50% in size
BAZ2B block: inhibitors of human BAZ2B bromodomain; Q9UIF8; AlphaScreen BAZ2B-H3K14Ac peptide displacement; Potency, µM (series often up to 114 µM), inactives show top-dose activity change, negative = inhibition, hits mostly inhibitors; 4.4% of 360,000 active; AID 504333; also: % is scaled to controls: 0 for no effect and ±100 for the full control effect; nearly all actives have a fitted effect of over 60% in size
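Complex of BAZ2B and biotin-H3K14Ac (50 nM apiece) forms over 30 min at RT, then faces library compounds up to 110 uM for another 30 min; AlphaScreen beads added, 20 min dark incubation, luminescence read.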
G9a block: blocks human histone lysine methyltransferase G9a. AID 504332. G9a H3K9 monomethylation, AlphaScreen, 2 h. Potency, µM (highest dose often 102 µM), without a hit: top-dose activity, negative = inhibition, actives largely listed as inhibitors. 8.8% of 350,000 active; also: % is scaled to controls: 0 for no effect and ±100 for the full control effect; nearly all actives have a fitted effect of over 75% in size
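Compounds were preincubated with 20 nM G9a for 15 min, after which biotinylated H3K9 peptide (500 nM) and SAM (20 uM) started a 2 h room-temperature reaction. Monomethylated product was quantified by antibody-based AlphaScreen chemiluminescence.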
HP1b binding inh: blocks HP1-beta chromodomain binding to methylated histone tails. AlphaScreen HP1-beta / biotin-H3K9me3 peptide binding. AID 540317. 0.56% of 390,000 active. P83916. Potency, µM (titrated, usually from 114 µM), inactives show top-dose activity change, negative = inhibition, actives largely listed as inhibitors; also: nearly all actives have a fitted effect of over 70% in size
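Compound inhibition of the preformed complex between 50 nM HP1-beta and 50 nM biotinylated H3K9me3 peptide was read by AlphaScreen. Buffer was PBS pH 7.4 with 0.01% Tween-20. Incubations ran 30 min at room temperature, with 10 ug/mL donor/acceptor beads.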
L3MBTL1 block: inhibitors of human L3MBTL1 | AlphaScreen L3MBTL1–H3K9me1 peptide binding | Potency, µM (doses to about 57.1 µM), inactives show top-dose activity, negative = inhibition, usual class: inhibitors | Q9Y468 | 0.66% of 230,000 active; also: % is scaled to controls: 0 for no effect and ±100 for the full control effect; nearly all actives have a fitted effect of over 60% in size
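AlphaScreen assay: L3MBTL1 (50 nM final) was preincubated 30 min at room temperature with biotinylated H3(1-15)K9me1 peptide (75 nM final), then 30 min with library compounds; streptavidin donor and nickel chelate acceptor beads (10 ug/mL final) added, 30 min dark.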
GLS inh: blocks human kidney-isoform glutaminase activity | Potency, µM (top dose mostly 45.5 µM), for inactives: at the highest dose activity change, negative = inhibition, hits mostly inhibitors | GLS enzymatic activity, qHTS titration | 0.21% of 410,000 active; also: % is scaled to controls: 0 for no effect and ±100 for the full control effect
Target sequence (O94925 whole entry, looked up, canonical isoform): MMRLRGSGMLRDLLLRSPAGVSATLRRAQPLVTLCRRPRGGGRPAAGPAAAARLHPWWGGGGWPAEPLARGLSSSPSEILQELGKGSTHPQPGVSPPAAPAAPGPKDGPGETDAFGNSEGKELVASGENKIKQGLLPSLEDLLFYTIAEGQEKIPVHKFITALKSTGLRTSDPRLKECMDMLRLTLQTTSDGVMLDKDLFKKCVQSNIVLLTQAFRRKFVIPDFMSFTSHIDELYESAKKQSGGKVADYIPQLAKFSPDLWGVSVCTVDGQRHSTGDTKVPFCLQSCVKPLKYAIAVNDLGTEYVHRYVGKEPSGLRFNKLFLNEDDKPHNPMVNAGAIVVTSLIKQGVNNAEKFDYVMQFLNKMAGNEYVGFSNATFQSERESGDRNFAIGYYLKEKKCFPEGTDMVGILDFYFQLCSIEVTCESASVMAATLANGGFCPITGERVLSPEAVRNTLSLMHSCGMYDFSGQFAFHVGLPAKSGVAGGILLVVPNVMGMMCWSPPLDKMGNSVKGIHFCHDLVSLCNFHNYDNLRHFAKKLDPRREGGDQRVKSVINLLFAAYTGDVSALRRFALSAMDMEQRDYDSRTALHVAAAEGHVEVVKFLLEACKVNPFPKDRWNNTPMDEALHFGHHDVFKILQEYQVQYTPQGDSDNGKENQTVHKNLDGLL
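Glutamate formation by hKGA was monitored fluorometrically using coupled glutamate oxidase, HRP and Amplex Red. Substrate was added as 1 mM L-glutamine solution; incubation was 30 min at RT after an initial read.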
Numbers without * were called inactive; ? = inconclusive; nt = not tested or not shown; [ ] = another dose, or the depositor's remark. Calls follow the shape of the dose curve; as a rule, active = well fitted curve in the direction sought with a large enough effect; inconclusive = small, poorly fitted or top-dose-only effect, or another doubt; inactive = no such curve, though single readings can be large; an effect the other way counts as inactive or inconclusive. Potency is read from the fitted curve at half-maximal effect.

SMILES	JMJD2A Tudor	BAZ2B block	G9a block	HP1b binding inh	L3MBTL1 block	GLS inh
COc1ccc(C2c3[nH]c4ccccc4c3CCN2C(=O)c2cn3ccccc3n2)c(F)c1 (stereo not given)	?	22µM*	nt	-5%	-27%	-1%
Cc1ccc(-n2nnnc2CNC(=O)c2ccccc2F)cc1C	0%	3%	-2%[59 µM]	29%[57 µM]	nt	3%
CCOC(=O)c1ccc(N2CCN(c3cc(Cl)ccc3C)CC2)c(NC(=O)Nc2cccc(OC)c2)c1	-3%	4%	0%[59 µM]	26%	nt	0%
CCc1ccc(C(=O)COC(=O)CNC(=O)Cc2ccccc2)cc1	-10%	-16%	0%	29%	nt	2%
CSCCC1NC2(C(=O)Nc3c(C)cc(Cl)cc32)[C@@H]2C(=O)N(C3CCCC3)C(=O)[C@H]12 (stereo not given in full)	-34%	?	?	-10%	-13%	12%
CCc1ccc(NC(=O)CSC2=Nc3ccccc3C3=NC(CCC(=O)NCc4cccs4)C(=O)N23)cc1 (stereo not given)	0%	0%	-1%[59 µM]	28%	nt	9%
Cc1c(Cl)ccc2sc(N3CCN(C(=O)C4CC4)CC3)nc12	4%	5%	7%[59 µM]	35%	nt	3%
CCOc1ccccc1NC(=O)CN1C(=O)CC(c2ccc(OC)c(OC)c2)Sc2ccccc21 (stereo not given)	-22%	-19%	?	22%	nt	-6%
Cc1ccc(OC(=O)C2CSC3(C)CCC(=O)N23)c(Br)c1 (stereo not given)	-12%	30%	0%[0.501 µM]	-14%	-16%	3%
CS/C(=N\S(=O)(=O)c1ccc(N)cc1)NS(=O)(=O)c1cccs1	89µM*	-2%	?	14%	5%	1%
COc1ccc2[nH]c(=O)c(-c3nnn(-c4ccc(Cl)nc4)n3)cc2c1	50µM*	nt	nt	4%	nt	-4%
O=c1c(-c2cccs2)nc2cnc(N3CCNCC3)nc2n1Cc1cccs1	nt	nt	12%[0.501 µM]	nt	nt	nt
Cc1cccc(N2C(=O)CSC23C(=O)N(Cc2cccc(C(F)(F)F)c2)c2ccccc23)c1 (stereo not given)	-16%	0%[57.1 µM]	-14%[59 µM]	18%	nt	-9%
CSc1nc(C(=O)N2CCc3c([nH]c4ccccc34)C2c2ccccn2)cs1 (stereo not given)	50µM*	32µM*	?	-19%	-24%	-17%
Cc1sc2ncnc(Nc3ccc(N4CCOCC4)cc3)c2c1-c1ccccc1	35µM*	?	28µM*	-18%	-1%	8%
CC(C(=O)Nc1ccc2c(c1)OCO2)N1CCN(C)CC1 (stereo not given)	0.79µM*	45µM*	14µM*	22µM*	3%	5%
Cn1c(N)c(C(=O)NCc2ccccc2)sc1=S	89µM*	?	?	?	2%	-10%
Cc1cnc(SCCc2ccncc2)nc1C	nt	4%	8.9µM*	nt	-8%	nt
O=C(Nc1ccc(Cl)c(C(=O)N2CCOCC2)c1)c1ccccc1	-4%	1%	45µM*	32%	nt	-11%
N#Cc1ccc(/C=C/C(=O)c2ccco2)cc1	-1%	-3%	14µM*	32%	-21%	-1%
O=C(Nc1ccc2nc(SCC(=O)N3CCCc4ccccc43)sc2c1)c1ccccc1	-19%	-6%	-34%[59 µM]	7%	nt	-10%
COc1ccc(N2CCN(C(=O)CCNS(=O)(=O)c3cccs3)CC2)cc1	-11%	-33%	25µM*	16%	nt	15%
CC1=NN(C(=O)c2ccccc2F)C(O)(c2ccc(Cl)cc2)C1 (stereo not given)	-33%	50µM*	3%	25%	-15%	-4%
COc1ccc(N2CCN(CC(O)COC(c3ccccc3)c3ccccc3)CC2)cc1 (stereo not given)	45µM*	45µM*	40µM*	?	nt	25%
Oc1ccc(N2CCN(CC(O)c3ccccc3)CC2)cc1 (stereo not given)	56µM*	-35%	8.9µM*	?	nt	19%
